# Experimental data as given in PubChem BioAssay (NCATS).
# Results filed as inconclusive are left out. Calls of active or inactive are those of the source. Calls come from the whole dose curve; as a rule, active = well fitted curve in the direction sought with a large enough effect; inconclusive = small, poorly fitted or top-dose-only effect, or another doubt; inactive = no such curve, though single readings can be large; an effect the other way counts as inactive or inconclusive.
# Target: Voltage-gated inwardly rectifying potassium channel KCNH2 (Homo sapiens) (UniProt Q12809)
# Sequence (Q12809 whole entry, looked up): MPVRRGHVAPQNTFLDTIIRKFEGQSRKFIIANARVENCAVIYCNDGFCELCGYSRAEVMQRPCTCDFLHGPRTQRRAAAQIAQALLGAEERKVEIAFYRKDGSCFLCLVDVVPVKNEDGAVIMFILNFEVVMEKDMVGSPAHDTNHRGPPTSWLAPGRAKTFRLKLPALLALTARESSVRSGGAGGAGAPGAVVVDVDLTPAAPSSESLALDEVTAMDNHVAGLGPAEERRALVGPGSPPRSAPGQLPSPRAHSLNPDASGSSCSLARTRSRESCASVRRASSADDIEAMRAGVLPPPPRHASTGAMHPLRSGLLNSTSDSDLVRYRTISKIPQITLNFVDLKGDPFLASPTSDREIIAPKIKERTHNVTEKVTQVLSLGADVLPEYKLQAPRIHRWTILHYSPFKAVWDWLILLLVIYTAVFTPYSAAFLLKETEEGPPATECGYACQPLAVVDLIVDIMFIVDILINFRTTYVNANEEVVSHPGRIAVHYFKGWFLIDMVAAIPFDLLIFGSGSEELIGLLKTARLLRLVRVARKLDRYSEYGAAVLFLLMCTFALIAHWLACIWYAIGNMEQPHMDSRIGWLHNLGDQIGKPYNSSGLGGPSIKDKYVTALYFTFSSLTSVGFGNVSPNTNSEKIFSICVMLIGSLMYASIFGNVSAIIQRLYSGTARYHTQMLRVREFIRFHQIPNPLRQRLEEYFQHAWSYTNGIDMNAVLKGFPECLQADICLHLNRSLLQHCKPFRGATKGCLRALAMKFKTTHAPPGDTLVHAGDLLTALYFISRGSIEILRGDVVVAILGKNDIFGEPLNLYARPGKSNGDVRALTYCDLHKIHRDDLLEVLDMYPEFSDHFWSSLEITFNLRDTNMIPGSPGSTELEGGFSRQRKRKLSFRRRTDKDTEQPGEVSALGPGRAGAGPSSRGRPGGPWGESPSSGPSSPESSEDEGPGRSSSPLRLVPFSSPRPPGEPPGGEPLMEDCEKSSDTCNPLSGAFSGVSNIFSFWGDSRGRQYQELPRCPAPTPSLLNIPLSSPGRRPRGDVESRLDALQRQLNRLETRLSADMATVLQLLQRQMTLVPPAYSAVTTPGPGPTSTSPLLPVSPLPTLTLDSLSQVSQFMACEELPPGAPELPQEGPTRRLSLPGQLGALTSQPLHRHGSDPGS
# Assay: qHTS Assay for Small Molecule Inhibitors of the Human hERG Channel Activity (AID 588834);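 note: lower thallium flux fluorescence means stronger hERG block; nearly all actives have a fitted effect of over 50% in size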; note: potency is the fitted concentration of half-maximal effect; for activity change, negative = inhibition: top concentration of the series differs between compounds; % is set by controls: 0 for no effect and ±100 for the full control effect
# Conditions: U2OS BacMam hERG, FluxOR thallium flux fluorescence; series mostly up to 46.1 µM; activity change, negative = inhibition: at the top concentration
# Method in brief: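 Thallium serves as surrogate for K+ influx through BacMam-delivered hERG in U2OS cells. Compounds are added for about 10 minutes after dye loading; stimulation buffer then starts flux, monitored kinetically on FDSS.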
SMILES,"activity change, negative = inhibition",Potency
CCCC1CCCCN1 (stereo not given),21.1% (inactive),–
Clc1ccc(CCC(Cn2ccnc2)Sc2c(Cl)cccc2Cl)cc1 (stereo not given),–,5010 nM (active)
N[C@@H]1C[C@H]1c1ccccc1,-7.8% (inactive),–
CC(C)NCC(O)c1ccccc1Cl (stereo not given),6.05% (inactive),–
Cc1ccc2c(c1)C1CN(C)CCC1N2 (stereo not given),6.28% (inactive),–
O=C(NC(O)C(Cl)(Cl)Cl)NC(O)C(Cl)(Cl)Cl (stereo not given),1.51% (inactive),–
CN1CCN(C(=O)O[C@H]2c3nccnc3C(=O)N2c2ccc(Cl)cn2)CC1,-2.92% (inactive),–
CC(C)CC(N(C)C)C1(c2ccc(Cl)cc2)CCC1 (stereo not given),-22.5% (inactive),–
C=C1CC[C@@]2(O)[C@H]3Cc4ccc(O)c5c4[C@@]2(CCN3CC2CC2)[C@H]1O5,-6.44% (inactive),–
CC(C)(N)Cc1ccc(Cl)cc1,6.37% (inactive),–
CC(=O)Nc1cc([As](=O)(O)O)ccc1O,6.08% (inactive),–
CC(C)(C)NCC(O)c1cc(Cl)c(N)c(Cl)c1 (stereo not given),25.9% (inactive),–
NP(N)(=O)NC(=O)c1ccc(F)cc1,1.17% (inactive),–
CCOC(=O)C1(c2ccccc2)CCN(CCC(C#N)(c2ccccc2)c2ccccc2)CC1,–,355 nM (active)
CC1NCCOC1c1ccccc1 (stereo not given),10.1% (inactive),–
FC(F)(F)c1cccc(C2=CCN(CCc3ccc4ccccc4c3)CC2)c1,–,1580 nM (active)

SMILES,"activity change, negative = inhibition",Potency
O=C1CC[C@@]2(O)[C@H]3Cc4ccc(O)c5c4[C@@]2(CCN3CC2CC2)[C@H]1O5,-24% (inactive),–
N[C@@H](Cc1ccc(Oc2cc(I)c(O)c(I)c2)c(I)c1)C(=O)O,9.25% (inactive),–
CCN(C(C)=O)c1cccc(-c2ccnc3c(C#N)cnn23)c1,-0.326% (inactive),–
Clc1cccc(N2CCNCC2)c1,9.58% (inactive),–
C=C1C[C@@H]2[C@H](CC[C@]3(C)C(=O)CC[C@@H]23)[C@@]2(C)C=CC(=O)C=C12,3.04% (inactive),–
CC(C)[N+](C)(CCOC(=O)C1c2ccccc2Oc2ccccc21)C(C)C,3.35% (inactive),–
COc1ccc(Cc2nccc3cc(OC)c(OC)cc23)cc1OC,–,inactive
CC[N+](CC)(CC)CC,30.3% (inactive),–
CC[N+]1(C)CCCC(OC(=O)C(O)(c2ccccc2)c2ccccc2)C1 (stereo not given),10.3% (inactive),–
C#CCN(C)[C@H](C)Cc1ccccc1,-7.12% (inactive),–
CCC(C(N)=O)N1CCCC1=O (stereo not given),-6.82% (inactive),–
C=CCN1CC[C@]23c4c5ccc(O)c4O[C@H]2C(=O)CC[C@@]3(O)[C@H]1C5,–,inactive
CN(C)CCc1ccc(O)cc1,1.89% (inactive),–
CN(C)[C@@H]1C(=O)C(C(N)=O)=C(O)[C@@]2(O)C(=O)C3=C(O)c4c(O)cccc4[C@@](C)(O)[C@H]3C[C@@H]12,16.9% [at 20.6 µM] (inactive),–
CCC1C(=O)OCC1Cc1cncn1C (stereo not given),0.622% (inactive),–
CCn1cc(C(=O)O)c(=O)c2ccc(C)nc21,–,inactive

# Target: Luciferin 4-monooxygenase (Photinus pyralis) (UniProt P08659)
# Sequence (P08659 whole entry, looked up): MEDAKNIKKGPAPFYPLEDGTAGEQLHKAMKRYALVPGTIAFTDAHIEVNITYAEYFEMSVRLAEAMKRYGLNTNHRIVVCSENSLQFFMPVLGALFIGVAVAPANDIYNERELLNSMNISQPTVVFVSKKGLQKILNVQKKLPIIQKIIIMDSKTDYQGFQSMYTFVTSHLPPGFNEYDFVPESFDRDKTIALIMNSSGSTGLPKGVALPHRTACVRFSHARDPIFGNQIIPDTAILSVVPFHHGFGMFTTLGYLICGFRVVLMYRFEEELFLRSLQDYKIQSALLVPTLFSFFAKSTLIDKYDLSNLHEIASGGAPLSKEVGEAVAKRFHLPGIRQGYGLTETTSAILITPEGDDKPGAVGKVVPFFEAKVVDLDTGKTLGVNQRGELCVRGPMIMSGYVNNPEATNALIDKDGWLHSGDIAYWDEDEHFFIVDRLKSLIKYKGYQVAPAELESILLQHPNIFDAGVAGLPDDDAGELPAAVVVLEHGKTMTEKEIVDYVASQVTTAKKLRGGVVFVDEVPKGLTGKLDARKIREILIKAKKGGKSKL
# Assay: Biochemical firefly luciferase enzyme assay for NPC (AID 624030);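 note: purified P. pyralis luciferase at 10 nM with luciferin and ATP substrate; 0% = DMSO and -100% = full luciferase inhibition by PTC124 control; nearly all actives have a fitted effect of over 70% in size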
# Conditions: purified P. pyralis luciferase, luminescence, 5 min; series mostly up to 58.6 µM; activity change, negative = inhibition: at the top concentration
# Method in brief: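 Purified P. pyralis luciferase at 10 nM in 50 mM Tris Acetate (final), luminescence read within 5 minutes of enzyme addition to compounds. Activity normalised to PTC124 versus DMSO; concentration-response curves classed by r2, magnitude and activity.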
SMILES,"activity change, negative = inhibition",Potency
CCCC1CCCCN1 (stereo not given),-5.95% (inactive),–
CC(C)NCC(O)c1ccccc1Cl (stereo not given),2.1% (inactive),–
O=C(NC(O)C(Cl)(Cl)Cl)NC(O)C(Cl)(Cl)Cl (stereo not given),-1.66% (inactive),–
CN1CCN(C(=O)O[C@H]2c3nccnc3C(=O)N2c2ccc(Cl)cn2)CC1,0.415% (inactive),–
CC(C)CC(N(C)C)C1(c2ccc(Cl)cc2)CCC1 (stereo not given),0.945% (inactive),–
C=C1CC[C@@]2(O)[C@H]3Cc4ccc(O)c5c4[C@@]2(CCN3CC2CC2)[C@H]1O5,0.417% (inactive),–
CC(C)(N)Cc1ccc(Cl)cc1,-0.575% (inactive),–
CC(=O)Nc1cc([As](=O)(O)O)ccc1O,0.916% (inactive),–
CC(C)(C)NCC(O)c1cc(Cl)c(N)c(Cl)c1 (stereo not given),-0.15% (inactive),–
NP(N)(=O)NC(=O)c1ccc(F)cc1,27.1% (inactive),–
CCOC(=O)C1(c2ccccc2)CCN(CCC(C#N)(c2ccccc2)c2ccccc2)CC1,–,inactive
CC1NCCOC1c1ccccc1 (stereo not given),-3.19% (inactive),–
FC(F)(F)c1cccc(C2=CCN(CCc3ccc4ccccc4c3)CC2)c1,-1.1% (inactive),–
CCN(C(C)=O)c1cccc(-c2ccnc3c(C#N)cnn23)c1,5.21% (inactive),–
Clc1cccc(N2CCNCC2)c1,3.52% (inactive),–
CC[N+](CC)(CC)CC,1.48% (inactive),–
CC[N+]1(C)CCCC(OC(=O)C(O)(c2ccccc2)c2ccccc2)C1 (stereo not given),0.215% (inactive),–
CCC(C(N)=O)N1CCCC1=O (stereo not given),-4.46% (inactive),–
CN(C)CCc1ccc(O)cc1,-0.988% (inactive),–

# System: not listed separately
# Assay: S16 Schwann cell viability assay (CellTiter-Glo assay) (AID 624031);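 note: native untransfected S16 rat Schwann cells; cellular ATP luminescence as a viability measure; plate controls were DMSO-treated cells for no effect and cell-free wells for full effect; nearly all actives have a fitted effect of over 70% in size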
# Conditions: S16 rat Schwann cells viability, 24 h; series mostly up to 57.5 µM; activity change, negative = cytotoxicity: at the top concentration
# Method in brief: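 Cells were seeded at 500-750 per well in phenol red-free DMEM with 10% FBS and left overnight. Compounds or DMSO were pinned in, incubation ran 24 h at 37 °C/5% CO2, then CellTiter-Glo reagent was added and luminescence measured.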
row,SMILES,"activity change, negative = cytotoxicity"
1,CCCC1CCCCN1 (stereo not given),10.3% (inactive)
2,CC(C)NCC(O)c1ccccc1Cl (stereo not given),-0.344% (inactive)
3,O=C(NC(O)C(Cl)(Cl)Cl)NC(O)C(Cl)(Cl)Cl (stereo not given),-3.74% (inactive)
4,CN1CCN(C(=O)O[C@H]2c3nccnc3C(=O)N2c2ccc(Cl)cn2)CC1,-16.9% (inactive)
5,CC(C)CC(N(C)C)C1(c2ccc(Cl)cc2)CCC1 (stereo not given),-0.182% (inactive)
6,C=C1CC[C@@]2(O)[C@H]3Cc4ccc(O)c5c4[C@@]2(CCN3CC2CC2)[C@H]1O5,-5.48% (inactive)
7,CC(C)(N)Cc1ccc(Cl)cc1,-2.53% (inactive)
8,CC(=O)Nc1cc([As](=O)(O)O)ccc1O,4.94% (inactive)
9,CC(C)(C)NCC(O)c1cc(Cl)c(N)c(Cl)c1 (stereo not given),3.57% (inactive)
10,NP(N)(=O)NC(=O)c1ccc(F)cc1,-24.6% (inactive)
11,CCOC(=O)C1(c2ccccc2)CCN(CCC(C#N)(c2ccccc2)c2ccccc2)CC1,-8.81% (inactive)
12,CC1NCCOC1c1ccccc1 (stereo not given),-2.61% (inactive)
13,FC(F)(F)c1cccc(C2=CCN(CCc3ccc4ccccc4c3)CC2)c1,0.346% (inactive)
14,CCN(C(C)=O)c1cccc(-c2ccnc3c(C#N)cnn23)c1,9.11% (inactive)
15,Clc1cccc(N2CCNCC2)c1,-21.3% (inactive)
16,CC[N+](CC)(CC)CC,-1.7% (inactive)
17,CC[N+]1(C)CCCC(OC(=O)C(O)(c2ccccc2)c2ccccc2)C1 (stereo not given),0% (inactive)
18,CCC(C(N)=O)N1CCCC1=O (stereo not given),1.32% (inactive)
19,CN(C)CCc1ccc(O)cc1,-23.5% (inactive)
